# Screening results: PubChem, National Center for Advancing Translational Sciences (NCATS)
# TrxR1 substrate: substrates of rat thioredoxin reductase 1. AID 588456. purified TrxR1 substrate turnover, NADPH consumption readout. Potency, µM (top dose mostly 114 µM). 0.01% of 390,000 active; further: nearly all actives have a fitted effect of over 50% in size
# Target sequence (O89049 whole entry, looked up): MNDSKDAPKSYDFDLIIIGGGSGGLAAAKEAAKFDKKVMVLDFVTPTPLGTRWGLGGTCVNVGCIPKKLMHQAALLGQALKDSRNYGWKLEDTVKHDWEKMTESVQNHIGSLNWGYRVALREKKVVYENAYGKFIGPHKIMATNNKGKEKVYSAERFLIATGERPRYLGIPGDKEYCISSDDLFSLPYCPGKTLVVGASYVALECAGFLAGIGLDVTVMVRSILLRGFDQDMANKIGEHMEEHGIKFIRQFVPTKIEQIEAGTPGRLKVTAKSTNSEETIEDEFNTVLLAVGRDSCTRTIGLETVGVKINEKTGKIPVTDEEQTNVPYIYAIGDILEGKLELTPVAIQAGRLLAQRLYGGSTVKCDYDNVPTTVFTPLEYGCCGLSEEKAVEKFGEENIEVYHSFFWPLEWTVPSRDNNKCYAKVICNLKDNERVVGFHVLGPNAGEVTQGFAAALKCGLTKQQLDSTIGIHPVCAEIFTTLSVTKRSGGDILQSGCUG
#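 Rat TrxR1, dispensed at 90 nM, was prereduced with 400 uM NADPH (final) for 5 min at ~22 deg C, then incubated with compound 15 min before 400 uM selenite. A first-read NADPH fluorescence drop versus no-compound background flagged substrates.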
# A-T KAP1 phos: potential ataxia-telangiectasia treatment | F2112 A-T fibroblasts, KAP-1 phosphorylation AlphaLISA; neocarzinostatin DNA damage 30 min before lysis | Potency, µM (titrated, usually from 57.5 µM), actives largely listed as activators | 0.19% of 320,000 active | AID 485349; further: nearly all actives have a fitted effect of over 45% in size
#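 ATM-like activity read as KAP-1 phosphorylation via AlphaLISA donor/acceptor antibody pairs after lysis and 6 hr at 25C. Cells were ATM-null patient fibroblasts (F2112, hTERT), dosed 60 min, then exposed to the DSB inducer NCS for 30 min.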
# Pin1 inh: blocks the human prolyl isomerase Pin1; AID 504891; Pin1 FP peptide displacement, HiFluor488, 10 min; 0.009% of 390,000 active; Q13526; Potency, µM (titrated, usually from 115 µM), hits mostly inhibitors; active means well fitted inhibition curve with a large enough effect in the polarisation, with a control signal flat, not every such curve was filed as active; inconclusive means small, poorly fitted or top-dose-only effect, or effect the other way, or a change in a side signal; inactive means no such curve, though single readings can be large or run the other way; the % refers to the polarisation
# N370S GC mod: N370S glucocerebrosidase modulation, Gaucher chaperone candidate. Potency, µM (top dose mostly 59.4 µM), hits mostly inhibitors. AID 2101. 0.092% of 330,000 active. N370S GC spleen homogenate, 4MU-glucoside fluorescence. P04062
# rTrxR1 inhibitor: inhibitors of rat thioredoxin reductase 1; O89049; Potency, µM (top dose mostly 114 µM), hits mostly inhibitors; recombinant rTrxR1, NADPH fluorescence consumption, selenite substrate; 1% of 390,000 active; AID 588453; further: nearly all actives have a fitted effect of over 65% in size
#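 Rat TrxR1 (90 nM in the dispensed reagent) was pre-reduced with 400 uM NADPH for 5 min at room temperature, then incubated with compound for 15 min. After 400 uM selenite was added, NADPH fluorescence (Ex 340/Em 450 nm) was followed for 8 min.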
# Akt phos inh: blocks phosphorylation of Akt; Neuro2A IGF-stimulated pAkt S473 HTRF, 20 min; hits give low values; activity change, % for hits at 50 µM; 0.32% of 360,000 active; in the data active means activity change below about -80%; inconclusive means mostly about -51% to -80%
#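 Neuro2A cells (4,500/well, DMEM with 0.5% FBS) were treated with compound at a single 50 µM final concentration, stimulated with 6 nM IGF for 20 min at 37 °C, and lysed. Phospho-Akt Ser473 was read by HTRF as 665/615 ratio ×10^4.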
# A number is an active result; 0 = inactive; ? = inconclusive; - = no result shown; [ ] = dose if it differs, or a comment. Only some compounds are listed: those with a hit (about 1.4% of all), similar ones and a draw of the others. Unless noted, the call rests on the fitted dose curve; in most records, active means well fitted curve in the direction sought with a large enough effect; inconclusive means small, poorly fitted or top-dose-only effect, or another doubt; inactive means no such curve, though single readings can be large; an effect the other way counts as inactive or inconclusive.
SMILES,TrxR1 substrate,A-T KAP1 phos,Pin1 inh,N370S GC mod,rTrxR1 inhibitor,Akt phos inh
O=C(CS(=O)(=O)c1ccccc1)c1ccc2c(c1)OCCO2,0,0,0,0,?,0
CN(C)/[N+]([O-])=N/Oc1ccc([N+](=O)[O-])cn1,0,-,-,-,0,-
CC(=O)C(Sc1nc(N(C)C)nc(N(C)C)n1)C(=O)Nc1ccccc1 (stereo not given),0,0,0,0,0,0
O=c1c(C(c2ccc(Br)cc2)c2c(O)nc3n(c2=O)CCS3)c(O)nc2n1CCS2,0,0,0,0,1.58µM,0
CCOC(=O)/C(=C/c1c(C)n(C)c2ccc([N+](=O)[O-])cc12)C(C)=O,0,0,0,0,45µM,0
Cc1ccc(/C=C/C(=O)Nc2ncc(C)s2)o1,0,0,0,0,39.8µM,0
C[C@@H](N)CCCP(=O)(O)O,-,-,-,0,-,-
C1CCC(Nc2nnnn2C2CCCCC2)CC1,0,0,0,?,0,-104%
CC(=O)NC(Nc1c(C)n(C)n(-c2ccccc2)c1=O)C(Cl)(Cl)Cl (stereo not given),0,0,0,0,56µM,0
CCCC(O)(c1ccccc1)C(CN1CCOCC1)c1ccccc1 (stereo not given),0,0,0,?,0,0
Fc1ccccc1CN1CCCCCCC1,0,0,0,-,0,-104%
Cn1c(=N)n(CC(=O)c2ccccc2)c2ccccc21,0,0,0,0,0,0
O=C1NC2c3ccccc3CC2O1 (stereo not given),0,0,0,0,0,0
O=C(O)C1CCN(c2nc(-c3ccc(Br)cc3)cs2)CC1,-,-,0,-,-,-
COc1ccc(OC)c2c1C(=O)c1ccccc1C2=O,0,0,-,0,0,0
CCOC(=O)c1cccc(NC(=O)CCS(=O)(=O)c2cccs2)c1,0,0,0,0,22.4µM,0
COc1ccc(F)cc1S(=O)(=O)NCC(c1ccco1)S(=O)(=O)c1ccc(F)cc1 (stereo not given),0,-,0,-,0.891µM,-
N#Cc1c(-c2ccc(Br)cc2)nc2n(c1=O)CCCS2,0,-,0,0,0,0
COc1ccc(OC)c2c1C(=O)C(Cl)=C(Cl)C2=O,0,0,?,0,0.16µM,0
O=C(Nc1nc2n(n1)C(c1ccc(F)cc1)C=C(c1ccccc1)N2)c1cccc([N+](=O)[O-])c1 (stereo not given),0,-,0,-,0,-
O=C1S/C(=C/c2ccc(N3CCOCC3)o2)C(=O)N1Cc1ccc(F)cc1,0,0,?,0,8.91µM,0
O=C(NC1CCCCC1)C(c1cccnc1)N(C(=O)CCl)c1ccccc1Cl (stereo not given),0,0,0,0,0,0
N/C(=C\c1ccccc1)c1ccncc1,0,-,-,-,0,-
C/C(CCc1oc2ccc(Br)cc2c1-c1ccc(C)o1)=N/O,0,0,0,?,18µM,0
NCCC(=O)Nc1cccc(-c2nn3c(=O)cc(N4CCNCC4)nc3s2)c1,-,-,0,-,-,-
SMILES,TrxR1 substrate,A-T KAP1 phos,Pin1 inh,N370S GC mod,rTrxR1 inhibitor,Akt phos inh
COc1ccc(N2CCN(C(=O)CSc3nnc4c(C)cc5ccc(C)c(C)c5n34)CC2)cc1,0,0,?,0,0,-119%
CCCC(=O)c1ccc2c(c1)OCCO2,0,0,0,0,0,0
Cc1ccc(-c2csc(N3C(=N)SCC3=O)n2)cc1,0,22.4µM,?,0,0,0
CC(=O)c1cccc(NC(=S)NC(=O)c2cncc(Br)c2)c1,0,0,0,0,22µM,0
CC1(CCC#N)N=C(SCCC#N)N(c2ccccc2)C1=O (stereo not given),0,0,0,0,0,-117%
Cc1cccc(NC(=O)CCCCCN2C(=O)c3ccccc3C2=O)n1,0,0,0,0,0,0
Cc1ccc(NC(=S)NCC23C=CC(O2)C2C(=O)N(c4ccc(C)cc4)C(=O)C23)cc1 (stereo not given),0,0,0,0,10µM,0
C#CCOCCOCCOCCNc1nc(N2CCN(C(=O)Cn3cc(CCCN=C(N)N)nn3)CC2)nc(N2CCN(C(=O)[C@H]([C@@H](C)O)n3cc(CCCCN)nn3)CC2)n1,0,0,0,0,70.8µM,0
CCSC1(SCC)N=C(N)C2(C#N)C(c3ccc(F)cc3)C12C#N (stereo not given),0,0,0,0,31.6µM,0
CNC(=O)c1cc(-c2cccs2)on1,0,-,-,-,?,-
CC(C)NC(=O)C1CCCN(S(=O)(=O)c2ccc3c(ccn3C)c2)C1 (stereo not given),0,-,0,-,0,-
